Hits are enriched below; roughly 5.7% of the tested compounds scored in any of these assays.
MPTP inh – mitochondrial permeability transition pore inhibitors, primary screen, biochemical, isolated mouse mitochondria, absorbance. Ca2+ swelling absorbance, 30 min. inhibition, % at 10 µM. actives 1.4% (n = 360,000);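 active = inhibition of 50% or more, scaled per plate between neutral and stimulator controls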
GRIN3A LBD mod – binders of NR3A ligand-binding domain, primary screen, biophysical, differential scanning fluorimetry, uHTS; Glutamate receptor ionotropic, NMDA 3A (GRIN3A) ligand-binding domain; NR3A LBD differential scanning fluorimetry, Tm shift; 0% = protein alone, 100% = glycine-bound protein; Tm shift relative to glycine control, % at 25 µM; actives 2.5% (n = 340,000);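 active = melting temperature shift of at least 10% of the positive control shift, at one fixed dose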
FAS-TE inh – FAS thioesterase domain inhibitors, primary screen, biochemical, fluorescence intensity, uHTS | actives 0.67% (n = 360,000) | recombinant FAS-TE, OMFH fluorogenic substrate, fluorescence endpoint | Fatty acid synthase (Homo sapiens), P49327 | inhibition, % at 15 µM;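 active = compounds whose normalised, plate-corrected inhibition of enzyme fluorescence in the single-dose primary screen is 50% or more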
rCAG binder – binders of r(CAG) RNA repeats, primary screen, biochemical, fluorescence. r(CAG) RNA repeat, TO-PRO-1 dye displacement fluorescence. inhibition, % at 3 µM. actives 1.3% (n = 370,000);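 active = inhibition above the plate cutoff, the mean of all test compounds on that plate plus 3 SD, cut at about 35% in these data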;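 note: higher means more dye released from RNA so lower well fluorescence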
Myeloid diff MLP – induction of myeloid progenitor differentiation, primary screen, cell-based, flow cytometry, MLPCN library; ER-HoxA9 myeloid progenitors, lysozyme-GFP differentiation; actives 1% (n = 360,000); AID 624256, 2012; calls only at 10 µM;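 active = normalized GFP-positive differentiation at or above the plate's own cutoff, the solvent-only control mean plus 3 SD; inconclusive = no clear call, values can overlap the other calls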;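 note: cells exposed to compound for four days before flow analysis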
A number is an active result; . = inactive; ? = inconclusive; / = no result shown; + = active, no number.

SMILES	MPTP inh	GRIN3A LBD mod	FAS-TE inh	rCAG binder	Myeloid diff MLP
O=C(Nc1ccccc1C(=O)NCc1ccccc1)c1ccccc1Br	.	.	.	.	.
OCCN1CCN(c2nc(-c3ccccc3O)nc3ccccc23)CC1	.	19	.	.	.
CC1=C(C(=O)OCc2ccccc2)C(c2ccccc2Cl)NC(=O)N1CCCC(=O)O (stereo not given)	.	.	.	.	.
C[C@H](NC(=O)[C@@H]1CCCN1C(=O)[C@@H]1CCCN1C(=O)c1cccc2ccccc12)c1ccccc1	.	/	.	.	.
COc1cccc(-c2ccc3c(c2)[C@@H]2C[C@H]4[C@@H](CN2CC3)[C@H](C)ON4C)c1	/	/	/	.	/
c1cc(-c2nnc3n2N=C(c2ccc4c(c2)OCO4)CS3)ccn1	/	/	/	.	/
O=[N+]([O-])c1ccc(NN=Cc2ccc(O)cc2)nc1	.	26	.	.	.
CC1(C(=O)NCc2ccccc2)CN(S(C)(=O)=O)CC(=O)N1Cc1ccco1 (stereo not given)	/	/	/	.	/
CCOC(=O)c1c(C)cccc1OCC(N)=O	.	25	.	.	.
CC(=O)C1(C(=O)Nc2cc(C)cc(C)c2)CC(c2ccccn2)=NO1 (stereo not given)	/	/	/	.	/
O=C(NCc1cccs1)c1cccc(Nc2nc3ccc(Br)cc3[nH]2)c1	.	11	.	.	.
c1ccc(-c2ccc3ccccc3n2)cc1	.	32	.	.	.
COc1cc(/C=C2\SC(=Nc3ccccc3)N(CCc3c[nH]c4ccccc34)C2=O)ccc1OC(C)C(=O)O (stereo not given)	.	.	.	.	.
Cc1ccccc1C(c1ncccc1C)N(C)C(=O)C1CCN(CCOc2ccc(Cl)cc2Cl)CC1 (stereo not given)	.	/	.	.	.
CCOc1ccc(NC(=O)CC2C(=O)N(c3ccc(OC)cc3)C(=S)N2Cc2ccccn2)cc1 (stereo not given)	.	.	.	.	.
CCOc1ccc(NC(=O)c2cc3ccccc3cc2OC)cc1	.	32	.	.	.
O=C(Nc1ccccc1N1CCCC1)c1ccc([N+](=O)[O-])o1	.	.	.	.	+
CCC(=O)N1CCC1(C)C(=O)Nc1ccc(C)c(C)c1 (stereo not given)	.	/	.	.	.
CC(=O)c1cc(C#N)c(SCc2ccccc2)nc1C	.	15	.	.	.
CCc1nc2ccc(C(=O)N3CCN(C(=O)c4ccco4)CC3)cn2c1N(C)Cc1nccn1C	.	/	.	.	.
CC(C)c1onc(C(=O)Nc2cccc(Cl)c2)c1[N+](=O)[O-]	.	20	.	.	.
CC(C)c1cc(C(=O)Nc2cccc(Cl)c2)no1	.	.	.	.	.
O=C(NNC(=O)c1cccs1)c1ccccc1	.	.	.	.	.
Cc1ccc(C(=O)N2[C@@H]3CN(C)C(=O)[C@@]2(Cc2ccccc2)[C@H]2C(=O)N(Cc4ccccc4)C(=O)[C@@H]32)cc1	.	17	.	.	.
COc1ccc(C(=O)Nc2ccc3[nH]ncc3c2)cc1	.	12	.	.	.
SMILES	MPTP inh	GRIN3A LBD mod	FAS-TE inh	rCAG binder	Myeloid diff MLP
NC(=O)NS(=O)(=O)Oc1ccccc1	.	.	.	.	.
COc1ccc(N=c2ssnc2Cl)cc1	.	22	.	/	.
Cc1noc(C)c1COc1ccc(C(=O)OCC(=O)c2ccc3c(c2)OCCO3)cc1	.	11	.	.	.
CCCN(CCC)C(=O)C(c1ccccc1)C1(O)CCCCC1 (stereo not given)	.	.	.	.	.
O=C(CSc1nnc(CCCN2C(=O)c3cccc4cccc(c34)C2=O)n1-c1ccccc1)NCCCO	.	13	.	.	.
Cc1ccc(C(=O)NC(=S)Nc2c(C)ccc3nsnc23)cc1	.	11	.	.	.
O=C1NC(=O)/C(=C/c2cccc3ccccc23)S1	.	.	.	.	.
COc1ccc(CCNC(=O)COC(=O)c2cccs2)cc1OC	.	12	.	.	.
Cc1cccnc1Nc1nc(-c2ccc(O)cc2O)cs1	.	25	.	.	.

Bioassay records (PubChem)
